SMILES strings stand for the structures. The source made the active and inactive calls. Unless noted, no rule for the calls is given here.

Test [1] deals with Wnt5a (protein binding on small-molecule microarray). The experiment in a line: Wnt5a binders on small-molecule microarray, primary screen, biophysical, 635/667 nm fluorescence (AID 1142).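 Also: fluorescence read at 667 nm with signal to noise per printed feature.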 Particulars: 635 nm fluorescence, higher = more signal.
Test [2] can be described thus: cell viability in Huh7 cells, primary screen, cytotoxicity control for HCV replication inhibitor project, CellTiter-Glo luminescence, basal, 48 h (AID 1143).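 Also: Huh7 hepatoma cells carrying a hepatitis C replication reporter with no stimulus; test concentration not given here.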 Particulars: Huh7 HCV replicon, higher = more signal, called active from +8 up or from −8 down.
Test [3] in a line: P. aeruginosa biofilm formation inhibitors, primary screen, PAO1 strain, BacTiter-Glo luminescence, LB-PBS (AID 1144). Particulars: 12 h, higher = more signal.
A short description of test [4]: CREB reporter modulators without forskolin, primary screen, cell-based, PC12, CRE-LacZ reporter, unstimulated (AID 1145). Particulars: no forskolin, luminescence, 4.5 h, higher = more signal, called active from +8 up or from −8 down.
Test [5] is described as follows: CREB reporter modulators under forskolin, primary screen, cell-based, PC12, CRE-LacZ reporter, forskolin-stimulated (AID 1146).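 Also: PC12 cells with 6xCRE LacZ reporter stimulated by forskolin 10 µM; beta-galactosidase reporter signal reflecting CREB driven transcription.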 As to conditions: luminescence, 4.5 h, higher = more signal, called active from +8 up or from −8 down.
The target in test [6] is Streptavidin (Streptomyces avidinii) (UniProt P22629). In words: streptavidin binders on small-molecule microarray, primary screen, artefact control for SMM compound annotation, biophysical, 635/667 nm fluorescence (AID 1147).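 Also: signal reflects streptavidin binding to arrayed compounds as a control protein.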 Particulars: streptavidin binding, higher = more signal.
Chain of Streptavidin (Streptomyces avidinii) (P22629 whole entry, looked up): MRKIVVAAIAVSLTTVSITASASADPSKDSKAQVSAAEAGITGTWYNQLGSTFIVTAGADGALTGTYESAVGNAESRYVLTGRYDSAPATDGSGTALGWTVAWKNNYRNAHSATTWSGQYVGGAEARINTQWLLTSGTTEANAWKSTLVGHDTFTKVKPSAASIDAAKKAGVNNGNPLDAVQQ
The nature of test [7]: small-molecule binders of probe aInhba, primary screen, biochemical, small-molecule microarray, 635/667 nm fluorescence (AID 1148).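 Also: score merges 667nm spot fluorescence with signal-to-noise for antibody binding to printed compounds.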 As to conditions: higher = more signal.
The target in test [8] is Torsin-1A (Homo sapiens) (UniProt O14656). The experiment in a line: torsin A binders from cell lysate, primary screen, small-molecule microarray, wild-type, 635/667 nm (AID 1149). Particulars: COS7 hTOR1A-WT lysate, 635 nm fluorescence, higher = more signal.
Chain of Torsin-1A (Homo sapiens) (O14656 whole entry, looked up): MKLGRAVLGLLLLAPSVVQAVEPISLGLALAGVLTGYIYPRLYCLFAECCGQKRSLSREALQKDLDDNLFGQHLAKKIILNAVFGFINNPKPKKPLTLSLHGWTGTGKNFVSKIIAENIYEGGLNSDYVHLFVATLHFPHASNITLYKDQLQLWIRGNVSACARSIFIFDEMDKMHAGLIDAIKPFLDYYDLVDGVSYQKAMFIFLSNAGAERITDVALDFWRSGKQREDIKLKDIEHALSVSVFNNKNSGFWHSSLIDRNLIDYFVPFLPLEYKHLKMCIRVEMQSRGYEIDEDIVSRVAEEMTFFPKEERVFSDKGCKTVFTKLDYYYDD
Test [9] has the same target. In words: small-molecule binders of mutant TOR1A in lysate, primary screen, cell lysate, small-molecule microarray, COS7 lysate, 635/667 nm fluorescence (AID 1150).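 Also: score pools 667 nm emission and signal to noise measuring lysate protein binding.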 Particulars: COS7 hTOR1A mutant lysate, 635 nm fluorescence, higher = more signal.
For test [10], the system named is Sonic hedgehog protein (Shh). The experiment in a line: small-molecule binders of Shh protein, primary screen, biochemical, small-molecule microarray, 635/667 nm fluorescence (AID 1151).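 Also: Shh protein binding to compounds spotted on small-molecule microarray slides; score combines spot fluorescence intensity with signal-to-noise across triplicate slides.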 Particulars: small-molecule microarray binding, 635 nm fluorescence; higher = more signal.
Test [11] is described as follows: E. coli DRC41 culture turbidity changes, primary screen, E. coli filamentation inducer project, strain DRC41, OD650, 48 h (AID 1152).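 Also: E. coli MC1000 strain DRC41 lacking acrAB efflux pump and sulA.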 As to conditions: E. coli DRC41 (acrAB sulA), higher = more signal, called active from +8 up or from −8 down.
Test [12] is described as follows: small-molecule binders of probe aLefty1, primary screen, biochemical, small-molecule microarray, 635/667 nm fluorescence (AID 1153).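 Also: score merges spot fluorescence with signal-to-noise ratio from the scanned slide images.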 As to conditions: higher = more signal.
Test [13] can be described thus: PSAC antagonists in infected red cells, primary screen, cell-based, P. falciparum Indochina, OD700, 1 h (AID 1154). As to conditions: P. falciparum Indochina infected RBC osmotic lysis, higher = more signal, called active from +8 up or from −8 down.
The nature of test [14]: PSAC antagonists in infected red cells, primary screen, cell-based, P. falciparum Indochina, OD700, 2 h (AID 1155).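 Also: lysis reports solute entry through the parasite surface anion channel PSAC; channel blockers reduce lysis of infected cells.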 As to conditions: P. falciparum Indochina infected erythrocytes, osmotic lysis OD700; higher = more signal, called active from +8 up or from −8 down.
A short description of test [15]: osmotic lysis modulators in infected erythrocytes, primary screen, PSAC antagonist project, cell-based, P. falciparum Indochina, OD700, 3 h (AID 1156). Particulars: higher = more signal, called active from +8 up or from −8 down.
Test [16] can be described thus: PSAC antagonists in infected red cells, primary screen, cell-based, P. falciparum Indochina, OD700, 18 h (AID 1157). Particulars: P. falciparum Indochina infected erythrocytes, osmotic lysis OD700, 18 h; higher = more signal, called active from +8 up or from −8 down.
Test [17] is described as follows: modulators of S6 phosphorylation in cells, primary screen, cell-based, A549, cytoblot, luminescence, serum-stimulated (AID 1158).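 Also: serum-stimulated A549 lung adenocarcinoma cells; signal is phosphorylated S6 detected by cytoblot immunostaining with HRP secondary.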 As to conditions: A549 phospho-S6 cytoblot, 5 h, higher = more signal.
For test [18], the target named is NADPH oxidase 2 (Homo sapiens) (UniProt P04839). In words: NOX2-dependent H2O2 signal modulators, primary screen, NOX inhibitor project, cell-based, HEK293-NOX2, PMA-stimulated, Amplex Red fluorescence (AID 1159). Also: test concentration not given here. Particulars: 45 min, higher = more signal, called active from +8 up or from −8 down.
Chain of NADPH oxidase 2 (Homo sapiens) (P04839 whole entry, looked up): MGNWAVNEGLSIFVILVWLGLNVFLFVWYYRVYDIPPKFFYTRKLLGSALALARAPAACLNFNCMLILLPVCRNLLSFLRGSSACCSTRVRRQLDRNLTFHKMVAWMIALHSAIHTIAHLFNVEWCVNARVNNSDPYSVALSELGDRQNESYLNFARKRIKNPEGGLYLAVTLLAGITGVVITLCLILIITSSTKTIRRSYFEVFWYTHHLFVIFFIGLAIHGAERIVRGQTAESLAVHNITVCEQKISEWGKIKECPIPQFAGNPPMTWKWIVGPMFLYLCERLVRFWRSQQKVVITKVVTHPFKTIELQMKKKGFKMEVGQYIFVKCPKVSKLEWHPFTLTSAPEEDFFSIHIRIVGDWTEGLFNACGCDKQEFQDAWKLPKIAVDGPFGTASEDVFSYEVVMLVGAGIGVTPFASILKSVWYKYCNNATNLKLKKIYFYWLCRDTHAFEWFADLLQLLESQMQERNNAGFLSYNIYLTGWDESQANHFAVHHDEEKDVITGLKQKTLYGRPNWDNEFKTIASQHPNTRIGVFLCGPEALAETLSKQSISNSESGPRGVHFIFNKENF
Test [19] addresses NADPH oxidase 4 (Homo sapiens) (UniProt Q9NPH5). In words: NOX4-dependent H2O2 signal modulators, primary screen, NOX inhibitor project, cell-based, HEK293-NOX4, tetracycline-induced, Amplex Red fluorescence (AID 1160). Particulars: 45 min, higher = more signal, called active from +8 up or from −8 down.
Test [20] concerns the target NADPH oxidase 5 (Homo sapiens) (UniProt Q96PH1). The experiment in a line: NOX5-dependent H2O2 signal modulators, primary screen, NOX inhibitor project, cell-based, HEK293-NOX5, Amplex Red fluorescence (AID 1161). As to conditions: HEK293-NOX5, ionomycin, 45 min, higher = more signal.

Chain of NADPH oxidase 4 (Homo sapiens) (Q9NPH5 whole entry, looked up): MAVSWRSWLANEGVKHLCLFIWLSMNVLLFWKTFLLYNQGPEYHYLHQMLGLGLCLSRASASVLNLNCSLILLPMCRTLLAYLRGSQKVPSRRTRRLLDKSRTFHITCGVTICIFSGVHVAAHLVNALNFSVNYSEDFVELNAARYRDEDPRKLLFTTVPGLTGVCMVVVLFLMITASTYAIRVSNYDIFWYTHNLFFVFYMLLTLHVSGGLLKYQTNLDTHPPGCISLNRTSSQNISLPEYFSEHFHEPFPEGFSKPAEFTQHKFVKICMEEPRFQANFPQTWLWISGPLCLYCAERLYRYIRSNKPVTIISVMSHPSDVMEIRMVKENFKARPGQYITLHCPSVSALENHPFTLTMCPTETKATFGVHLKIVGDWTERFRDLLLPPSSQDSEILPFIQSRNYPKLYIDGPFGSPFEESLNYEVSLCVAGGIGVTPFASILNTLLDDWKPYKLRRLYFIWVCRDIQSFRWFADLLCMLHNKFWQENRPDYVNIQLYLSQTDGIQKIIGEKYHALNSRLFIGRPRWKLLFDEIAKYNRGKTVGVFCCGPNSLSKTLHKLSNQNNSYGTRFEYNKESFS
Chain of NADPH oxidase 5 (Homo sapiens) (Q96PH1 whole entry, looked up): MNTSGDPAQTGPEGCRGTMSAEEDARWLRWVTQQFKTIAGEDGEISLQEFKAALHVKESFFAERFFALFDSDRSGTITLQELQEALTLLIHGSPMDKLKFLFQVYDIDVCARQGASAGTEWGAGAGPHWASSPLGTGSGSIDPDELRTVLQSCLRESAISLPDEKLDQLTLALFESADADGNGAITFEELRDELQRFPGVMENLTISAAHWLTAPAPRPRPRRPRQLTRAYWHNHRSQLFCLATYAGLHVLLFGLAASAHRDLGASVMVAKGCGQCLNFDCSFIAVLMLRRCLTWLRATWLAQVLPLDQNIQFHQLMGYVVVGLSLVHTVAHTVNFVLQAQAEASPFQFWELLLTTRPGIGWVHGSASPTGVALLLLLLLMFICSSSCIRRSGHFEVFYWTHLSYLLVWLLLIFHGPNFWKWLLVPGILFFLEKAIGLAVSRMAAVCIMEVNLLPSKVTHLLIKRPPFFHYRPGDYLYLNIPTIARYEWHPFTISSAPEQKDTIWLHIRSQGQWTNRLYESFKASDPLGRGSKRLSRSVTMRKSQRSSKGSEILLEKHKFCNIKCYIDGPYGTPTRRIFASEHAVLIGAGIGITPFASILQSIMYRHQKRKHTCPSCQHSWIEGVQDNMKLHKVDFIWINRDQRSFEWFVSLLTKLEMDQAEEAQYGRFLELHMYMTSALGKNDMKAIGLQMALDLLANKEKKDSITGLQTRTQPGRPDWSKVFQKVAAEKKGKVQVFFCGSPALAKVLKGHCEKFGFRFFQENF

As for `CCOC(=O)C1=C[C@@H](C(C)(C)C)N(S(=O)(=O)c2ccc(C)cc2)[C@H]1c1cccc(Cl)c1`, the composite z-score in [1] was 0.37; in test [6], 1.37; in test [7] it was 0.18; with Torsin-1A (Homo sapiens) [8], 0.224; with Torsin-1A (Homo sapiens) [9], 0.695; in test [10], 0.163. Further, the composite z-score in test [12] came to 0.522. Further, the z-score in [2] is -4.84 (inactive); in test [3], 1.52 (inactive); in test [4], 0.0798 (inactive); in [5], -0.651 (inactive); in test [11], -1.11 (inactive); in test [13], 1.26 (inactive). The z-score in test [14] was 1.03 (inactive); in [15] it was 0.223 (inactive); in [16] it was 0.39 (inactive); in test [17], -0.98; in test [18], -0.789 (inactive); in test [19], -0.842 (inactive). The z-score in test [20] is 0.196.

In the case of `COCCOC(=O)N1C(=O)[C@@]2(c3ccccc31)[C@H](c1ccccc1OCCO)N1[C@H](c3ccccc3)[C@H](c3ccccc3)OC(=O)[C@H]1[C@@H]2C(=O)N1CCCCCCC1`, the composite z-score in [1] amounted to 1.82; in test [6], 3.64; in test [7], 2.24; with Torsin-1A (Homo sapiens) [8] it was 2.69; with Torsin-1A (Homo sapiens) [9], 2.39; in test [10] it was 1.77. Moreover, the composite z-score in test [12] amounted to 3.11. For the same compound, the z-score in test [2] was -3.1 (inactive); in test [3] it was -0.41 (inactive); in [4], -0.744 (inactive); in test [5], 4.93 (inactive); in test [11], -0.553 (inactive); in [13] it was 1.26 (inactive). Also, the z-score was 0.612 (inactive) in [14]; 0.0224 (inactive) in [15]; 0.557 (inactive) in test [16]; -0.37 in [17]; 0.168 (inactive) in [18]; -1.29 (inactive) in test [19]. Besides, in [20], the z-score is 0.481.

In the case of `C=C(CCCC)C(=O)CC[C@@H](OC(=O)c1cccnc1)c1ccc(OCCO)cc1`, the composite z-score is 1.08 in [1]; -0.444 in test [6]; 0.0857 in test [7]; 1.12 with Torsin-1A (Homo sapiens) [8]; 0.507 with Torsin-1A (Homo sapiens) [9]; 2.35 in test [10]. Also, the composite z-score in test [12] turned out to be 0.178. For the same compound, the z-score in [2] was -2.32 (inactive); in test [3] it was 0.383 (inactive); in test [4] it was 11.5 (active); in test [5], 1.62 (inactive); in test [11], -0.704 (inactive); in test [13] it was 20.2 (active). Also, the z-score in [14] is 4.63 (inactive); in test [15] it was -0.367 (inactive); in test [16], 0.774 (inactive); in test [17], -0.58; in test [18] it was -1.3 (inactive); in test [19], -0.918 (inactive). The same compound showed a z-score in test [20] of -1.39.

Take `CN(C)C(=O)[C@@]1(Cc2ccccc2)COC(c2ccc(OCCCO)cc2)=N1`: the composite z-score is -0.243 in test [1]; 0.142 in [6]; -0.661 in [7]; 0.0565 in the test with Torsin-1A (Homo sapiens) [8]; -0.22 in the test with Torsin-1A (Homo sapiens) [9]; -0.618 in test [10]. This compound came in with a composite z-score in test [12] of -0.57. Moreover, the z-score in test [2] is -2.58 (inactive); in [3], 0.59 (inactive); in test [4] it was 1.74 (inactive); in [5], -1.3 (inactive); in test [11], 1.54 (inactive); in [13], 20.9 (active). Besides, the z-score in test [14] is 3.73 (inactive); in test [15], 2.46 (inactive); in [16] it was 1.09 (inactive); in test [17], 0.0912; in test [18] it was -1.26 (inactive); in test [19], 0.108 (inactive). Also, in [20], the z-score is -1.21.

As for `CCCCC(=O)N(CCN1CCOCC1)[C@@H]1CC(C(=O)NCCO)=C[C@H](Oc2c(I)cc(CO)cc2OC)[C@H]1O`, the composite z-score in test [1] was -0.0408; in [6], -0.0538; in test [7], -0.253; with Torsin-1A (Homo sapiens) [8], 0.314; with Torsin-1A (Homo sapiens) [9] it was -0.0203; in [10], 0.655. The compound also had a composite z-score in test [12] of -0.235. For the same compound, the z-score in test [2] was 0.0643 (inactive); in test [3], -0.141 (inactive); in [4] it was 1.4 (inactive); in test [5], -1.19 (inactive); in [11] it was 1.4 (inactive); in test [13] it was 3.89 (inactive). Moreover, the z-score in [14] was 0.756 (inactive); in test [15], 0.098 (inactive); in test [16], 0.133 (inactive); in test [17], -0.0612; in [18], -0.381 (inactive); in test [19], 0.577 (inactive). Moreover, the z-score in test [20] was 0.613.

Consider `CCOC(=O)C1=C[C@@H](C(C)(C)C)N(S(=O)(=O)c2ccc(C)cc2)[C@H]1c1ccc(C)cc1`, for which the composite z-score in test [1] came to 0.514; in test [6], 1.35; in test [7] it was 0.0857; in the test with Torsin-1A (Homo sapiens) [8] it was 0.392; with Torsin-1A (Homo sapiens) [9], 0.361; in [10], 1.7. This compound gave a composite z-score in test [12] of 0.121. The z-score in test [2] is -5 (inactive); in [3] it was 0.311 (inactive); in [4] it was -0.0137 (inactive); in test [5], -0.1 (inactive); in test [11], -1.92 (inactive); in [13], 0.302 (inactive). Also, the z-score is 0.54 (inactive) in test [14]; 0.0464 (inactive) in test [15]; -0.0532 (inactive) in test [16]; -0.53 in test [17]; -0.875 (inactive) in test [18]; -0.25 (inactive) in test [19]. The compound further yielded a z-score in test [20] of 0.251.

With `COc1cc(NN2C(C(O)C3CCCCC3)C=CC3C(=O)N(c4ccccc4)C(=O)C32)cc(OC)c1OC` (stereo not given), the composite z-score in [1] was 0.316; in test [6], 0.775; in test [7], 0.121; in the test with Torsin-1A (Homo sapiens) [8], -0.224; with Torsin-1A (Homo sapiens) [9], 0.335; in test [10], -0.686. In [12], this compound displayed a composite z-score of -0.441. Also, the z-score is -2.88 (inactive) in [2]; -0.408 (inactive) in test [3]; 0.436 (inactive) in [4]; -0.0678 (inactive) in [5]; -1.02 (inactive) in test [11]; 1.73 (inactive) in test [13]. Besides, the z-score is -0.35 (inactive) in test [14]; 1.36 (inactive) in test [15]; -1.16 (inactive) in [16]; 1.37 in [17]; -3.07 (inactive) in [18]; -5.15 (inactive) in [19]. In test [20], this compound returned a z-score of -5.24.

On to `C=CCNC(=O)[C@H]1[C@@H]2C(=O)O[C@@H](c3ccccc3)[C@@H](c3ccccc3)N2[C@@H](c2ccc(O)cc2)[C@]12C(=O)N(C(=O)OCCOC)c1ccc(C#CCC(C(=O)OC)C(=O)OC)cc12`, for which the composite z-score in [1] was 0.027; in test [6], 0.663; in [7], -0.0221; with Torsin-1A (Homo sapiens) [8], 0.757; with Torsin-1A (Homo sapiens) [9] it was 0.283; in [10], 1.75. Also, the composite z-score in test [12] is 0.139. For the same compound, the z-score was -2.96 (inactive) in test [2]; 0.102 (inactive) in test [3]; 0.0653 (inactive) in test [4]; 0.141 (inactive) in test [5]; -0.275 (inactive) in [11]; 5.56 (inactive) in test [13]. For the same compound, the z-score in [14] was 1.27 (inactive); in [15] it was -4.17 (inactive); in test [16] it was 0.516 (inactive); in test [17], -0.016; in test [18], 1.95 (inactive); in test [19], 1.14 (inactive). The z-score in test [20] was 1.52.

Values taken from PubChem BioAssay.
